Screens deposited in PubChem by The Scripps Research Institute Molecular Screening Center.
Compounds with a hit are over-represented: about 2.9% of the library has one in this group of screens.
PAFAH1B2 inh: blocks human PAF acetylhydrolase 1b catalytic subunit 2; recombinant PAFAH1B2, FP-rhodamine activity probe, fluorescence polarization; inhibition, % at 3.39 µM; AID 492953; actives 1.2% (n = 340,000); P68402;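 active = inhibition above the mean of all tested compounds plus 3 SD, cut at about 24% in these data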;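 also: 0% = enzyme with DMSO and 100% = wells lacking PAFAH1B2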
Target sequence (P68402 whole entry, looked up): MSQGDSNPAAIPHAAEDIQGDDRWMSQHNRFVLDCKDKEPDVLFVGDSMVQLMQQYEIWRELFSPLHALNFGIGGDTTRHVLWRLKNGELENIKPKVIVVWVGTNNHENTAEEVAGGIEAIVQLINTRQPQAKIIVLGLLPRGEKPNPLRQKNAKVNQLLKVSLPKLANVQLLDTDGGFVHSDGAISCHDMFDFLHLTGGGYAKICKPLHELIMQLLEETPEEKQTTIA
PAFAH1B3 inh: blocks human PAF acetylhydrolase 1B catalytic subunit 3 | Q15102 | recombinant PAFAH1B3, FP-rhodamine probe, fluorescence polarization | inhibition, % at 3.39 µM | actives 0.28% (n = 340,000) | AID 492972;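 active = inhibition above the screen-wide average of all tested compounds plus 3 SD, cut at about 25% in these data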;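 also: 0% = enzyme with DMSO only and 100% = wells lacking PAFAH1B3 protein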
Target sequence (Q15102 whole entry, looked up): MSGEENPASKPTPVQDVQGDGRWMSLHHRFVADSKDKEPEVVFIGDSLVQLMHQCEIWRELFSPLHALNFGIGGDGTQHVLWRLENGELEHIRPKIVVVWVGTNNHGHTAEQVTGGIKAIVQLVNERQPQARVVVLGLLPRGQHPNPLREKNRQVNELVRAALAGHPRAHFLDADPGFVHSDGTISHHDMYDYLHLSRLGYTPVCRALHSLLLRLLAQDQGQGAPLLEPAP
PAFAH2 inh: PAFAH2 (human) inhibition. Q99487. recombinant PAFAH2, FP-rhodamine activity probe, fluorescence polarization. inhibition, % at 3.39 µM. actives 0.99% (n = 340,000). AID 492956;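 active = inhibition above the mean over all tested compounds plus 3 SD, cut at about 30% in these data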;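 also: inhibitors block probe labeling of enzyme so polarization drops; 0% = enzyme with DMSO and 100% = wells lacking PAFAH2 protein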
pPAFAH inh: inhibitors of human plasma PAF acetylhydrolase (pPAFAH) | actives 1.5% (n = 330,000) | AID 463082 | Q13093 | recombinant pPAFAH, FP-rhodamine probe fluorescence polarization | inhibition, % at 3.39 µM;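 active = inhibition above the mean inhibition across the screen plus 3 SD, cut at about 25% in these data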;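 also: inhibitors block binding of the rhodamine activity-based probe so polarization drops; 0% = enzyme with DMSO and 100% = wells lacking pPAFAH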
Fam108B inh: counter-screen for RBBP9 inhibitors: inhibitors of mouse Fam108B; inhibition, % at 9.51 µM; recombinant Fam108B, FP-Rh probe fluorescence polarization; actives 0.33% (n = 300,000);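 active = inhibition above the screen mean inhibition plus 3 SD, computed separately per campaign, cut at about 18% in these data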;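 also: inhibitors lower polarization as less probe binds the enzyme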
PME-1 inh: PME-1 (human) inhibition | Q9Y570 | AID 2130 | recombinant PME-1, FP-Rh probe fluorescence polarization | inhibition, % at 5.9 µM | actives 0.53% (n = 320,000);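 active = inhibition above the campaign mean of all compounds plus 3 SD, cut at about 26% in these data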;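 also: competitive labeling of PME-1 active site by serine hydrolase directed probe; 0% = PME-1 with DMSO and 100% = wells lacking PME-1 enzyme; inhibitors block probe labeling so polarization falls and inhibition rises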
Fam108b confirm: Fam108b (mouse) hydrolase inhibition, confirmation assay; actives 44% (n = 930); inhibition, % at 9.51 µM; AID 1978; recombinant Fam108b, FP-Rh probe fluorescence polarization; shares compounds with Fam108B inh;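 active = inhibition above a limit from the primary screen, the mean over all compounds plus 3 SD, cut at about 19% in these data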;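 also: 0% = median of active Fam108b wells and 100% = catalytically dead S170A mutant; inhibitors free the probe so polarization falls as inhibition rises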
Fam108b ABPP HTS: mouse ABHD17B inhibition; shares compounds with Fam108B inh; recombinant Fam108b, gel-based ABPP, fluorophosphonate probe; inhibition, % at 20 µM; actives 44% (n = 260); in the data active = inhibition above about 40%
pPAFAH confirm: pPAFAH (human) inhibition, confirmed; shares compounds with pPAFAH inh; inhibition, % at 3.39 µM; AID 463230; recombinant pPAFAH, FP-Rh probe fluorescence polarization; actives 72% (n = 2,300);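 active = mean inhibition of the triplicate above the hit cutoff set for the earlier primary screen, cut at about 25% in these data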;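 also: 0% = enzyme with DMSO and 100% = wells lacking pPAFAH enzyme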
* = called active by the depositor.

What do the screens show for `CN1c2ccccc2C(C)(C)[C@]12C=Cc1cc(O)ccc1O2`?
PAFAH1B2 inh: -7; PAFAH1B3 inh: -8; PAFAH2 inh: -11; pPAFAH inh: 0; Fam108B inh: -1; PME-1 inh: -64

How did CN(C)c1ncc(C2=C(Cl)C(=O)C(N3CCCC3)=C(Cl)C2=O)s1 do in these assays?
PAFAH1B2 inh: 9; PAFAH1B3 inh: 27*; PAFAH2 inh: 29; pPAFAH inh: 49*; Fam108B inh: 26*; PME-1 inh: 4; Fam108b confirm: -4; pPAFAH confirm: 10

How did COc1ccc(-c2csc(NC(=O)c3ccccc3NS(=O)(=O)c3ccc(C)cc3)n2)cc1 do in these assays?
PAFAH1B2 inh: 15; PAFAH1B3 inh: 6; PAFAH2 inh: 36*; pPAFAH inh: 39*; Fam108B inh: 36*; PME-1 inh: 21; Fam108b confirm: 12; pPAFAH confirm: 49*

What do the screens show for `O=C1CCCC2=C1C(c1ccco1)Nc1ccc3ccccc3c12` (stereo not given)?
PAFAH1B2 inh: 2; PAFAH1B3 inh: 3; PAFAH2 inh: 26; pPAFAH inh: 40*; Fam108B inh: 18*; PME-1 inh: -1; Fam108b confirm: 11; pPAFAH confirm: 29*

Results for CCCCOc1[nH]c2nc(-c3ccco3)n(Cc3ccco3)c(=N)c2c1C#N ?
PAFAH1B2 inh: 12; PAFAH1B3 inh: -3; PAFAH2 inh: 29; pPAFAH inh: 57*; Fam108B inh: 20*; PME-1 inh: 14; Fam108b confirm: 13; pPAFAH confirm: 15

Results for Cc1cccc(CS(=O)(=O)Cc2ccc(C(=O)NCc3cccnc3)o2)c1 ?
PAFAH1B2 inh: -7; PAFAH1B3 inh: 6; PAFAH2 inh: 8; pPAFAH inh: 24; Fam108B inh: 1; PME-1 inh: -3

Results for Cc1cc(Br)ccc1NC(=S)N1CCOCC1 ?
PAFAH1B2 inh: 2; PAFAH1B3 inh: 7; PAFAH2 inh: -1; pPAFAH inh: 0; Fam108B inh: 2; PME-1 inh: 4

Results for Cc1ccc(O)c(NC(=S)NC(=O)/C=C/c2ccccc2)c1 ?
PAFAH1B2 inh: -4; PAFAH1B3 inh: 2; PAFAH2 inh: 3; pPAFAH inh: -2; Fam108B inh: -2; PME-1 inh: -4

What do the screens show for `CC(NC(=O)COC(=O)c1ccc(S(=O)(=O)N2CCOCC2)cc1)c1ccccc1` (stereo not given)?
PAFAH1B2 inh: 8; PAFAH1B3 inh: 8; PAFAH2 inh: -2; pPAFAH inh: 1

Results for CN(CC(=O)Nc1ccccc1Cl)C(=O)COC(=O)CSc1ccc(F)cc1 ?
PAFAH1B2 inh: 15; PAFAH1B3 inh: -4; PAFAH2 inh: 0; pPAFAH inh: 23; Fam108B inh: 5; PME-1 inh: -2

Results for Cc1c2ccccc2nc2c(F)c(NCCO)c(F)c(F)c12 ?
PAFAH1B2 inh: 14; PAFAH1B3 inh: 19; PAFAH2 inh: 25; pPAFAH inh: 37*; Fam108B inh: 19*; PME-1 inh: 4; Fam108b confirm: 4; pPAFAH confirm: 14

Results for Cc1ccc(C=C2C(=O)c3ccccc3C2=O)o1 ?
PAFAH1B2 inh: -6; PAFAH1B3 inh: -2; PAFAH2 inh: -1; pPAFAH inh: 9; Fam108B inh: -12; PME-1 inh: -11

How did CN(C)S(=O)(=O)c1ccc(C(=O)OCC2CC2(Cl)Cl)cc1 (stereo not given) do in these assays?
PAFAH1B2 inh: 4; PAFAH1B3 inh: 4; PAFAH2 inh: -1; pPAFAH inh: 3; Fam108B inh: 0; PME-1 inh: 0

How did COc1cc(/C=N/N=C2/C(=O)Nc3ccccc32)ccc1O do in these assays?
PAFAH1B2 inh: 5; PAFAH1B3 inh: 6; PAFAH2 inh: 8; pPAFAH inh: 3; Fam108B inh: 1; PME-1 inh: 13
